The values below come from PubChem BioAssay (Tox21).

The target of test [1] is Thyrotropin-releasing hormone receptor (Homo sapiens) (UniProt P34981). The test is described as follows: qHTS assay to identify small molecule agonists of the thyrotropin-releasing hormone receptor (TRHR) signaling pathway (AID 1346891; calls by dose curve; also: series mostly up to about 58 µM). In a few lines:
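Screening of agonists relied on calcium signalling in HEK293 cells expressing human TRHR: dye loading 2 h at 37 °C preceded compound addition and a 3-min fluorescence time course.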

The nature of test [2]: Human pregnane X receptor (PXR) small molecule agonists, qHTS cell viability counter screen (AID 1346977). Also: nearly all actives have a fitted effect of over 50% in size. Also: potency is read from the fitted curve at half-maximal effect. In a few lines:
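Tox21 qHTS format; PXR-Luc HepG2, 2,000/well, charcoal-stripped FBS 5%. Cpd exposure 24hr. Read: CellTiter-Fluor fluorescence, multiplexed with luciferase.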

The nature of test [3]: Caspase-3/7 induction in HepG2 cells by small molecules, qHTS assay (AID 1346978). Also: nearly all actives have a fitted effect of over 15% in size. The gist of the method:
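Caspase-3/7 induction was measured by Caspase-Glo 3/7 luminescence (30 min, room temperature) after a 17 hr compound exposure of wild-type HepG2 cells seeded at 2,000 per well and pre-incubated 5 hr.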

The nature of test [4]: Caspase-3/7 induction in CHO-K1 cells by small molecules, qHTS cell viability counter screen (AID 1346979). Also: nearly all actives have a fitted effect of over 35% in size. In a few lines:
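CellTiter-Fluor viability check, qHTS format: wild-type CHO-K1, 16hr compound treatment, 1hr reagent incubation, fluorescence read.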

Test [5] can be described thus: Caspase-3/7 induction in CHO-K1 cells by small molecules, qHTS assay (AID 1346980). Also: nearly all actives have a fitted effect of over 15% in size. The gist of the method: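 Luminescent Caspase-Glo 3/7 read (30min, room temperature) quantified apoptosis induction. Cells were wild-type CHO-K1, treated with compound for 17hr at 37 C and 5% CO2.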
The nature of test [6]: Caspase-3/7 induction in HepG2 cells by small molecules, qHTS cell viability counter screen (AID 1346981). Also: series mostly up to about 92 µM; nearly all actives have a fitted effect of over 30% in size. In a few lines: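 In this quantitative HTS counter screen, compounds delivered in DMSO were left on unmodified HepG2 cells for 16 hr at 37 C. Viability was then determined fluorometrically with CellTiter-Fluor, in parallel with caspase-3/7 induction in the same wells.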

The target of test [7] is Nuclear receptor subfamily 1 group I member 2 (Homo sapiens) (UniProt O75469). The experiment in a line: Human pregnane X receptor (PXR) small molecule agonists, qHTS assay (AID 1346982). Also: nearly all actives have a fitted effect of over 35% in size. Also: potency is read from the fitted curve at half-maximal effect. The gist of the method: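 Reporter HepG2 cells expressing PXR-Luc are cultured in charcoal-stripped FBS (5%), treated with compounds for 24 hr at 37 C, and assayed by ONE-Glo luminescence after 30 min at room temperature.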
Nuclear receptor subfamily 1 group I member 2 (Homo sapiens), sequence (O75469 whole entry, looked up): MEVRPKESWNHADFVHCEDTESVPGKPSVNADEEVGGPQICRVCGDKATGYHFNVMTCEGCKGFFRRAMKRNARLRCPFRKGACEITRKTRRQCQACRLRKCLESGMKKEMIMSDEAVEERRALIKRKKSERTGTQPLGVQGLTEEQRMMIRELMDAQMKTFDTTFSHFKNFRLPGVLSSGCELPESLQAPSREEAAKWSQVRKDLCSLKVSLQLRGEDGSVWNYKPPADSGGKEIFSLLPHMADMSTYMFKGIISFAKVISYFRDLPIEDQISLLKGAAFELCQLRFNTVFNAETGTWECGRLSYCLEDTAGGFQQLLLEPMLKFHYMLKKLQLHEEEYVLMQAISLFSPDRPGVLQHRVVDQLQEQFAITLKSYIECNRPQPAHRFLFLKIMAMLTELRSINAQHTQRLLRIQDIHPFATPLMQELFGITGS

Test [8] concerns the target Nuclear receptor subfamily 1 group I member 2 (Rattus norvegicus) (UniProt Q9R1A7). The test is described as follows: Rat pregnane X receptor (rPXR) activation by small molecules, qHTS assay (AID 1346983). Also: nearly all actives have a fitted effect of over 20% in size. Conditions: rPXR luciferase reporter cells, One-Glo luminescence, 24 h; max activation: hits give high values. The gist of the method: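 Luminescent readout (One-Glo luciferase, 30 min room temperature) followed 24 hr compound treatment at 37 C of rPXR cells plated 2,000 per well and preincubated 5hr; qHTS format with compounds delivered in DMSO.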

Test [9] addresses Nuclear receptor subfamily 1 group I member 2 (Homo sapiens) (UniProt O75469). The experiment in a line: CYP3A4 induction through human pregnane X receptor (PXR) by small molecules, qHTS assay (AID 1346984). Also: nearly all actives have a fitted effect of over 40% in size. The gist of the method:
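Induction measured in HepG2-based DPX-2 cells co-expressing human PXR and a CYP3A4 promoter-driven luciferase. After a 24-hour compound exposure, cells received CYP3A4 luciferin substrate at 3uM final for 3 hours, and light output was then recorded.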

The target is the same in test [10]. The test is described as follows: Human pregnane X receptor (PXR) activation by small molecules, qHTS assay (AID 1346985). Also: nearly all actives have a fitted effect of over 40% in size. In a few lines: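 DPX-2 cells (HepG2 co-transfected with a PXR response element and a CYP3A4-promoter luciferase construct) were seeded at 2,000 per well, rested 5 hr at 37C, then exposed to DMSO-dissolved compounds for 24 hr. Activation was read as luciferase luminescence.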

The target in test [11] is Cytochrome P450 2D6 (Homo sapiens) (UniProt P10635). The experiment in a line: Cytochrome P450 Family 2 Subfamily D Member 6 (CYP2D6) small molecule antagonists: luciferase reporter qHTS assay (AID 1671196). Also: nearly all actives have a fitted effect of over 50% in size. Also: potency is read from the fitted curve at half-maximal effect. As to activity change, negative = inhibition: series mostly up to about 120 µM. The gist of the method:
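Test chemicals meet CYP2D6 plus proluciferin substrate (10 min, RT); NADPH regenerating solution then drives turnover for 1 h. Detection reagent halts the reaction; luminescence measured after 20 min.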

Test [12] deals with Cytochrome P450 2C19 (Homo sapiens) (UniProt P33261). The test is described as follows: Cytochrome P450 Family 2 Subfamily C Member 19 (CYP2C19) small molecule antagonists: luciferase reporter qHTS assay (AID 1671197). Also: nearly all actives have a fitted effect of over 65% in size. Also: potency is read from the fitted curve at half-maximal effect. As to activity change, negative = inhibition: series mostly up to about 120 µM. In a few lines: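 Light output is proportional to CYP2C19 activity: proluciferin substrate is converted to luciferin, then detected by a luciferin detection reagent that also stops the 1 h, 37C NADPH-driven reaction. Ketoconazole serves as positive control.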
Cytochrome P450 2C19 (Homo sapiens), sequence (P33261 whole entry, looked up): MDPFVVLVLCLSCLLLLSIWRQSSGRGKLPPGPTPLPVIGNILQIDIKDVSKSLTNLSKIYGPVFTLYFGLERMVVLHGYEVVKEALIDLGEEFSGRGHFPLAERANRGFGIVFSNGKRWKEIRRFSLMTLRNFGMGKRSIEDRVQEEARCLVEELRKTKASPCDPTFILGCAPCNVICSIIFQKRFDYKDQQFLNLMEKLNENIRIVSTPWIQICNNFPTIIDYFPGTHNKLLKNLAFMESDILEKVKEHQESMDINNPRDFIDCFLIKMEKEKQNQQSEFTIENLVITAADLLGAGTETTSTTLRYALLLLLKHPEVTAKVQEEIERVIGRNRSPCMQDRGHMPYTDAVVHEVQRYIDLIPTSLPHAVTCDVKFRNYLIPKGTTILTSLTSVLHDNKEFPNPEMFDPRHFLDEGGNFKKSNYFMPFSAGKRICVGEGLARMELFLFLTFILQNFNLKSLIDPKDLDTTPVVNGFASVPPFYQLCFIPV

Test [13] deals with Cytochrome P450 2C9 (Homo sapiens) (UniProt P11712). The experiment in a line: Cytochrome P450 Family 2 Subfamily C Member 9 (CYP2C9) small molecule antagonists: luciferase reporter qHTS assay (AID 1671198). Also: nearly all actives have a fitted effect of over 50% in size. Also: potency is read from the fitted curve at half-maximal effect. As to activity change, negative = inhibition: series mostly up to about 120 µM. In a few lines: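 Enzyme-substrate mix preincubated with compound 10 min at room temperature; reaction started with NADPH regeneration solution, 1 h 37C. Luminescent luciferin product read after 20 min detection reagent.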
Cytochrome P450 2C9 (Homo sapiens), sequence (P11712 whole entry, looked up): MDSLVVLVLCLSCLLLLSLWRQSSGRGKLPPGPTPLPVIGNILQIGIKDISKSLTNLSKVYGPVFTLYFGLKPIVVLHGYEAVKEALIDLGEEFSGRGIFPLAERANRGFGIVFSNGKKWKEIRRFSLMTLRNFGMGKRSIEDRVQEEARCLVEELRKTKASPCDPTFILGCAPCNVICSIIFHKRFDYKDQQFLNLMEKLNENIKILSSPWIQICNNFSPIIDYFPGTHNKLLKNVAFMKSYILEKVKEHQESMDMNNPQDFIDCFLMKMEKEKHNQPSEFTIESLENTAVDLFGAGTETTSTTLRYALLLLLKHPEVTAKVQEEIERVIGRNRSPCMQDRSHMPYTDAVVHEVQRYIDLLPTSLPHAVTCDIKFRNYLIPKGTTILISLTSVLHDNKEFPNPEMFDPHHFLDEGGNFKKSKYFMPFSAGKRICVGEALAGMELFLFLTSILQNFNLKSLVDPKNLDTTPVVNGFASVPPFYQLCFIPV

For test [14], the target named is Cytochrome P450 1A2 (Homo sapiens) (UniProt P05177). The test is described as follows: Cytochrome P450 Family 1 Subfamily A Member 2 (CYP1A2) small molecule antagonists: luciferase reporter qHTS assay (AID 1671199). Also: series mostly up to about 120 µM; nearly all actives have a fitted effect of over 50% in size. In a few lines:
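Steps: enzyme-substrate mix dispensed; test compounds and furafylline control pinned in; 10 min room temperature; NADPH regeneration solution added, 1 h; reaction stopped with luciferin detection reagent; luminescence read after 20 min.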

For test [15], the target named is Voltage-gated inwardly rectifying potassium channel KCNH2 (Homo sapiens) (UniProt Q12809). The experiment in a line: Human Ether-a-go-go-Related Gene (hERG) channel small molecule antagonists: fluorescence cell-based qHTS assay (AID 1671200). The gist of the method:
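Kinetic two-minute fluorescence traces, sampled at 1 s, were collected following thallium stimulus of U2OS cells (1000 per well) that had been cultured overnight at 37 C and loaded with FluxOR II.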

In test [16] the target is Cytochrome P450 3A4 (Homo sapiens) (UniProt P08684). The experiment in a line: Cytochrome P450 Family 3 Subfamily A Member 4 (CYP3A4) small molecule antagonists: luciferase reporter qHTS assay (AID 1671201). In a few lines: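 Proluciferin-to-luciferin conversion by CYP3A4, NADPH-regenerated, 1 h RT; luminescence read as RLU. Ketoconazole as control.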
Cytochrome P450 3A4 (Homo sapiens), sequence (P08684 whole entry, looked up): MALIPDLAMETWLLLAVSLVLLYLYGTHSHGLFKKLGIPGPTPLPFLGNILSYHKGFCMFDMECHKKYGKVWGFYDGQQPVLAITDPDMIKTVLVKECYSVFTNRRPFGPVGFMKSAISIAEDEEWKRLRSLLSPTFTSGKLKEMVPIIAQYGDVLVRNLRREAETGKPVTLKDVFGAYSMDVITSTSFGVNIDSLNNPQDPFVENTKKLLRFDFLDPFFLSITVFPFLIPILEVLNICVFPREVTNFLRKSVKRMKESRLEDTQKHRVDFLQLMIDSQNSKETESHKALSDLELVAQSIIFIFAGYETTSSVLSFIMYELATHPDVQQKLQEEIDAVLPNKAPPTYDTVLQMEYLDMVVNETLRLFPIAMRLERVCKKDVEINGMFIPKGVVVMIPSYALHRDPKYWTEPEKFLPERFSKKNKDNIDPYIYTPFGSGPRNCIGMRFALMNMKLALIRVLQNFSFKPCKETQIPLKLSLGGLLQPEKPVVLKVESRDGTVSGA

Values without a mark were called inactive. Inconclusive results are not listed. The source made the active and inactive calls. Unless noted, calls follow the shape of the dose curve; as a rule, active = well fitted curve in the direction sought with a large enough effect in the repeat runs; inconclusive = weak or mixed curves; inactive = no such curve, though single readings can be large; an effect the other way counts as inactive or inconclusive.
% is scaled to controls: 0 for no effect and ±100 for the full control effect.

Thyrotropin-releasing hormone receptor (Homo sapiens), sequence (P34981 whole entry, looked up): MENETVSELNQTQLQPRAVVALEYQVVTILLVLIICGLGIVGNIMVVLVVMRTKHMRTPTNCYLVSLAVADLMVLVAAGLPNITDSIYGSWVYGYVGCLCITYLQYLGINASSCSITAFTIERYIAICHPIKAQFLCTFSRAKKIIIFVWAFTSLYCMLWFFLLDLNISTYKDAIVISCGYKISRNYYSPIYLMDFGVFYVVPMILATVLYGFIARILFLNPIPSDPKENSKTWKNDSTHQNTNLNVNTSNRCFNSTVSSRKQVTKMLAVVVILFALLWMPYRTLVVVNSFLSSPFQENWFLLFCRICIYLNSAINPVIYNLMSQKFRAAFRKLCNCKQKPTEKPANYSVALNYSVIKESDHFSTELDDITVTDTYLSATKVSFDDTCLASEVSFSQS
Cytochrome P450 1A2 (Homo sapiens), sequence (P05177 whole entry, looked up): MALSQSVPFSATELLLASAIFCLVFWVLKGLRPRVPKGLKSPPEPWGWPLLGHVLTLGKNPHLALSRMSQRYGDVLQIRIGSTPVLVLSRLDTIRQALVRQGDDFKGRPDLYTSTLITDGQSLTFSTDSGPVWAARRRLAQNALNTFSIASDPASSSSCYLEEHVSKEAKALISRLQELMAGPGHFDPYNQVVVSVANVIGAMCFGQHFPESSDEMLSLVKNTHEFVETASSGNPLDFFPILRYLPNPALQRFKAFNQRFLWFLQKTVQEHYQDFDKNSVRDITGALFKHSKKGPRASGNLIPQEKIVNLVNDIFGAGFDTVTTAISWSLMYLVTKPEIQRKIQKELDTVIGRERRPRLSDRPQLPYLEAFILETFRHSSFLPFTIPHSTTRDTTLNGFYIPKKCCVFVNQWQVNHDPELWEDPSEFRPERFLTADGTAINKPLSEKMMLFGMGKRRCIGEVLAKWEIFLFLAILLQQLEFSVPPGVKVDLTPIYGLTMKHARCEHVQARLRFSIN
Voltage-gated inwardly rectifying potassium channel KCNH2 (Homo sapiens), sequence (Q12809 whole entry, looked up): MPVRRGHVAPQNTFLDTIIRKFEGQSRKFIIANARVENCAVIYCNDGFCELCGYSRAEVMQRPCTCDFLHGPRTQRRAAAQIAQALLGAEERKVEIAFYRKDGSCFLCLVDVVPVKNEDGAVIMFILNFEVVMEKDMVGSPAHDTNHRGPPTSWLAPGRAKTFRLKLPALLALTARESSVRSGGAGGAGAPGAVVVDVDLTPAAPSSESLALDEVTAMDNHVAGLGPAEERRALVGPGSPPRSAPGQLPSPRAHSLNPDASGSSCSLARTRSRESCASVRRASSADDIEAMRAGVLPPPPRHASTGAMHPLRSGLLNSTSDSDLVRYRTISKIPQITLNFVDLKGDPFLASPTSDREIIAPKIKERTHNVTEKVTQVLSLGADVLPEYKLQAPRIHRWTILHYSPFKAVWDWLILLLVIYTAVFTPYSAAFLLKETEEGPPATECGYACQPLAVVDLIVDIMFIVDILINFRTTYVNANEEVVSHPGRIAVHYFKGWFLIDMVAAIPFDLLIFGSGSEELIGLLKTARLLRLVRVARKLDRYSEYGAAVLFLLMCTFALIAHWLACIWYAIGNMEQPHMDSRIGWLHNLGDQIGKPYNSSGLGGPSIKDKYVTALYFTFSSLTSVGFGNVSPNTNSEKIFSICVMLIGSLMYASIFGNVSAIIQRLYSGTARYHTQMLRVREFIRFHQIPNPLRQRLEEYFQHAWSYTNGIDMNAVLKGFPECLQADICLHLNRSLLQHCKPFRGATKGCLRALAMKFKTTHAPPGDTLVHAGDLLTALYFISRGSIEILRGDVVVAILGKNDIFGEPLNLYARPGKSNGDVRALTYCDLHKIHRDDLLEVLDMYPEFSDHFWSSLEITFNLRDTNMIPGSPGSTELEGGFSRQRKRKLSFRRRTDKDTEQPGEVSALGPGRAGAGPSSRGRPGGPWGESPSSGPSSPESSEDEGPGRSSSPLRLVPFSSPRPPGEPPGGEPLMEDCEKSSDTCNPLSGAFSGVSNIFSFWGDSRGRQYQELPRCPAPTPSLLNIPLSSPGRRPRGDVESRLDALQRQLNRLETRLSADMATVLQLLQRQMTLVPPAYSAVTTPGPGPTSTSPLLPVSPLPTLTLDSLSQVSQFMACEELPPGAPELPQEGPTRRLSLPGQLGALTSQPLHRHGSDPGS
Cytochrome P450 2D6 (Homo sapiens), sequence (P10635 whole entry, looked up): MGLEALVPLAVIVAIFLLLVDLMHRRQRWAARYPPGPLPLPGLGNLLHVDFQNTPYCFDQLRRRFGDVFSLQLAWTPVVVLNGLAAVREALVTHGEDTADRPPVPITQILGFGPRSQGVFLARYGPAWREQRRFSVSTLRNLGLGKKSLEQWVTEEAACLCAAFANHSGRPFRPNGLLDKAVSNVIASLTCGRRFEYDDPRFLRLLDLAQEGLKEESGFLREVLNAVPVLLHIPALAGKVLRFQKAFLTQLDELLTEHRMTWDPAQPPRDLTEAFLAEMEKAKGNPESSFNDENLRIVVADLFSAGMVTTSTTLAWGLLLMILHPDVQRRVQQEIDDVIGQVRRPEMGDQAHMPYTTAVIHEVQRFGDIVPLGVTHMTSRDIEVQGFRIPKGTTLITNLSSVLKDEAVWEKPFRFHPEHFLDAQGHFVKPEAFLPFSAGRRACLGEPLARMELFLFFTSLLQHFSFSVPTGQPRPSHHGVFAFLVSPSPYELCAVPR
Nuclear receptor subfamily 1 group I member 2 (Rattus norvegicus), sequence (Q9R1A7 whole entry, looked up): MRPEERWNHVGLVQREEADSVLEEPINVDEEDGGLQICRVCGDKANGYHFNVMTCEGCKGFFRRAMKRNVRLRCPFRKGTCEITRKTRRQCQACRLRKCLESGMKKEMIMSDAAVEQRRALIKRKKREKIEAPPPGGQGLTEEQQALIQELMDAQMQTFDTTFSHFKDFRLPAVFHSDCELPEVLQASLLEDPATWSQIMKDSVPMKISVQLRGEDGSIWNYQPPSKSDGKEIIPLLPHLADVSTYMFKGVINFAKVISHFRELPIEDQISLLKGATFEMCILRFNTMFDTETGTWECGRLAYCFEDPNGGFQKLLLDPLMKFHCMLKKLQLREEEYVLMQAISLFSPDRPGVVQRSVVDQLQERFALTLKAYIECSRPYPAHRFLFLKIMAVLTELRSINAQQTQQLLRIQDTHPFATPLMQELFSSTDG

Turning to `Nc1ccc(S(=O)(=O)NCc2ccccc2)cc1`, the call in test [1] and in [5] was inactive. The Potency entry in test [2], in test [3], in test [4], in test [6], in test [7] and in test [9] was “inactive” each time. In addition, the Potency entry in test [10], in [11], in test [13], in [14] and in [15] was “inactive” each time. For the same molecule, the max activation in test [8] was -1.8%. In test [12], the Potency is 2.19 µM (active).
On to `CC(C)Cc1ccc(CC(=O)O)cc1`, for which the outcome in [1] and in test [5] was inactive. Further, the Potency result in [2], in [3], in [4], in test [6], in [7] and in [9] was “inactive” throughout. Moreover, the Potency entry in test [10], in test [12], in [14], in [15] and in test [16] was “inactive” each time. Also, the max activation in [8] was -5.33%.
For the molecule `CCC(Cl)CC(Cl)C(Cl)C(Cl)C(Cl)C(C)Cl` (configuration not stated), the activation in test [1] was 0.352% [at 11.8 µM]. Further, the activity change, negative = cytotoxicity in test [2] was -5.6% [at 19 µM]; in [4] it was 10.4% [at 19 µM]; in test [6] it was 1.11% [at 19 µM]. In test [3], the caspase activation is -16.4% [at 19 µM]. Besides, the caspase-3/7 activation in test [5] is -6.38% [at 19 µM]. Moreover, the Potency in test [7] was 1.19 µM (active); in [12], 1.73 µM (active); in test [13] it was 1.38 µM (active). Moreover, in test [11], the activity change, negative = inhibition is -20% [at 23.6 µM].
As for `O=c1[nH]c2cc(C(F)(F)F)c(N3CCOCC3)cc2n(CP(=O)(O)O)c1=O`, the outcome in test [1] and in test [5] was inactive. The Potency result in test [2], in [3], in [4], in test [6], in test [7] and in test [9] was “inactive” throughout. The Potency result in test [10], in [11], in test [12], in test [13], in test [14] and in test [16] was “inactive” in each case. Further, in test [8], the max activation was -2.81%.
For the molecule `COc1ccc(-c2cc(C(F)F)nn2-c2ccc(S(N)(=O)=O)cc2)cc1F`, the call in test [1] and in test [5] was inactive. For the same molecule, the Potency entry in test [2], in test [3], in test [4], in test [6], in [9] and in test [10] was “inactive” in each case. In test [14], the Potency result is “inactive”. For the same molecule, the Potency was 15 µM (active) in [7], 8.71 µM (active) in test [11] and 8.71 µM (active) in test [13]. For the same molecule, in [8], the max activation was -1.2%.
Regarding `CC[C@H]1OC(=O)[C@H](C)[C@@H](O[C@H]2C[C@@](C)(OC)[C@@H](O)[C@H](C)O2)[C@H](C)[C@@H](O[C@@H]2O[C@H](C)C[C@H](N(C)C)[C@H]2O)[C@](C)(O)C[C@@H](C)CN(C)[C@H](C)[C@@H](O)[C@]1(C)O`, the result in test [1] and in [5] was inactive. In [2], the Potency was 18.1 µM (active). In addition, the Potency result in test [3], in test [4], in test [6], in test [7], in test [10] and in [11] was “inactive” in each case. Also, the Potency entry in test [12], in [13] and in test [14] was “inactive” throughout.
Regarding `COc1ccc(C(=O)NCc2ccc(OCCN(C)C)cc2)cc1OC`, the outcome in test [1] and in test [5] was inactive. Moreover, the Potency result in test [2], in test [3], in test [4], in test [6], in test [7] and in [9] was “inactive” in each case. The Potency entry in test [10], in [11], in test [12], in [13], in test [14] and in test [15] was “inactive” in each case. Further, the Potency result in test [16] is “inactive”. Further, in test [8], the max activation is -0.841%.
As to `O=C(c1ccccc1)C1CCC1`, the molecule was called inactive in [1] and in test [5]. Further, the Potency result in [2], in [3], in test [4], in test [6], in test [7] and in [11] was “inactive” each time. In addition, the Potency result in [12], in test [13], in test [14] and in [15] was “inactive” each time.
